Source: the supplement of paper PMC6555819

Tests used:
Test in all cases: PBM binding z-score (relative to random genomic background probes); higher = stronger binding; sequences stand for … in GC…GCGATTGACAGCGTAGAATGAAGG
[1] = test system: FXR:RXRa (NR concentration 270 nM, RXRa partner concentration 90 nM)
How it was run: (§1)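 Custom Agilent 4×180K protein-binding microarrays carried double-stranded probes. Their 34-nt variable regions held direct-repeat seeds, single-nucleotide variants, half-site ablations and random human genomic background sequences. Arrays were incubated 1 h with ligand-free nuclear receptor dimers in PBS pH 7.4, 2% milk, 0.02% Triton X-100, 1 mM DTT, 0.2 mg/mL BSA and 0.4 mg/ml salmon testes DNA. Antibodies against each partner (one per run) detected binding, and scanned fluorescence was regression-normalized. Binding z-scores use random background probes as reference.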

[2] = test system: LXRa:RXRa (NR concentration 270 nM, RXRa partner concentration 90 nM)
How it was run: as §1

[3] = test system: LXRa homodimer (NR concentration 270 nM)
How it was run: as §1

[4] = test system: LXRb:RXRa (NR concentration 270 nM, RXRa partner concentration 90 nM)
How it was run: as §1

[5] = test system: LXRb homodimer (NR concentration 270 nM)
How it was run: as §1

[6] = test system: PPARa:RXRa (NR concentration 270 nM, RXRa partner concentration 90 nM)
How it was run: as §1

[7] = test system: PPARg:RXRa (NR concentration 180 nM, RXRa partner concentration 90 nM)
How it was run: as §1

[8] = test system: PPARg:RXRa 270nM:90nM, anti-RXR (NR concentration 270 nM, RXRa partner concentration 90 nM)
How it was run: as §1

[9] = test system: PPARg:RXRa 30nM:10nM, anti-RXR (NR concentration 30 nM, RXRa partner concentration 10 nM)
How it was run: as §1

[10] = test system: PPARg:RXRa 90nM:30nM, anti-RXR (NR concentration 90 nM, RXRa partner concentration 30 nM)
How it was run: as §1

[11] = test system: PPARg:RXRa DBDmut IVT, anti-RXR (DBD mutation: RXRa K156A/R161A, NR concentration 270 nM, RXRa partner concentration 90 nM)
How it was run: as §1

[12] = test system: PPARg:RXRa IVT, anti-PPARg (NR concentration 270 nM, RXRa partner concentration 90 nM)
How it was run: as §1

[13] = test system: PPARg DBDmut:RXRa IVT, anti-PPARg (DBD mutation: PPARg1 K132A/R137A, NR concentration 270 nM, RXRa partner concentration 90 nM)
How it was run: as §1

[14] = test system: PPARg DBDmut IVT, anti-PPARg (DBD mutation: PPARg1 K132A/R137A, NR concentration 270 nM)
How it was run: as §1

[15] = test system: PPARg homodimer (NR concentration 180 nM)
How it was run: as §1

[16] = test system: PXR:RXRa (NR concentration 270 nM, RXRa partner concentration 90 nM)
How it was run: as §1

[17] = test system: PXR homodimer (NR concentration 270 nM)
How it was run: as §1

[18] = test system: RARa:RXR (NR concentration 270 nM, RXRa partner concentration 90 nM)
How it was run: as §1

[19] = test system: RARa homodimer (NR concentration 270 nM)
How it was run: as §1

[20] = test system: RARb:RXRa (NR concentration 270 nM, RXRa partner concentration 90 nM)
How it was run: as §1

CCTACAGGGCCATTCAGAGGTCATTGATCATATG
PBM binding z-score [1]: 3.14
PBM binding z-score [2]: 4.65
PBM binding z-score [3]: 6.45
PBM binding z-score [4]: 3.82
PBM binding z-score [5]: 0.447
PBM binding z-score [6]: 3.5
PBM binding z-score [7]: 0.853
PBM binding z-score [8]: 1.79
PBM binding z-score [9]: 0.168
PBM binding z-score [10]: 0.721
PBM binding z-score [11]: 0.235
PBM binding z-score [12]: 0.996
PBM binding z-score [13]: -0.322
PBM binding z-score [14]: -0.38
PBM binding z-score [15]: 1.96
PBM binding z-score [16]: 5.17
PBM binding z-score [17]: 2.91
PBM binding z-score [18]: 5.04
PBM binding z-score [19]: 0.639
PBM binding z-score [20]: 3.47

CCAAGTAGGTTATGGGGCATTCAGGCAACGGTGA
PBM binding z-score [1]: 0.142
PBM binding z-score [2]: 0.353
PBM binding z-score [3]: -0.344
PBM binding z-score [4]: 0.363
PBM binding z-score [5]: -0.655
PBM binding z-score [6]: 2.93
PBM binding z-score [7]: 5.23
PBM binding z-score [8]: 5.69
PBM binding z-score [9]: 4.33
PBM binding z-score [10]: 5.84
PBM binding z-score [11]: 5.49
PBM binding z-score [12]: 4.96
PBM binding z-score [13]: 0.251
PBM binding z-score [14]: 0.296
PBM binding z-score [15]: 1.18
PBM binding z-score [16]: -0.156
PBM binding z-score [17]: -0.101
PBM binding z-score [18]: 0.207
PBM binding z-score [19]: 0.919
PBM binding z-score [20]: 1.05

CGTCCAAGATCAGAGAGGTCAGTGAATGCCGAGT
PBM binding z-score [1]: 1.64
PBM binding z-score [2]: 2
PBM binding z-score [3]: 1.44
PBM binding z-score [4]: 1.92
PBM binding z-score [5]: 0.00137
PBM binding z-score [6]: 2.52
PBM binding z-score [7]: 0.376
PBM binding z-score [8]: 0.581
PBM binding z-score [9]: 0.00146
PBM binding z-score [10]: 0.0792
PBM binding z-score [11]: 0.179
PBM binding z-score [12]: 0.0749
PBM binding z-score [13]: -0.351
PBM binding z-score [14]: -0.769
PBM binding z-score [15]: 2.69
PBM binding z-score [16]: 3.22
PBM binding z-score [17]: 2.06
PBM binding z-score [18]: 3.09
PBM binding z-score [19]: 1.49
PBM binding z-score [20]: 2.95

TTACCAACGTGAGCTGAGGTCGTTGATCCAACTC
PBM binding z-score [1]: 0.516
PBM binding z-score [2]: 0.0402
PBM binding z-score [3]: -0.0796
PBM binding z-score [4]: 0.169
PBM binding z-score [5]: -0.442
PBM binding z-score [6]: 0.553
PBM binding z-score [7]: -0.116
PBM binding z-score [8]: -0.131
PBM binding z-score [9]: 0.0496
PBM binding z-score [10]: -0.0803
PBM binding z-score [11]: -0.844
PBM binding z-score [12]: -0.235
PBM binding z-score [13]: -0.101
PBM binding z-score [14]: -0.365
PBM binding z-score [15]: -0.384
PBM binding z-score [16]: 1.52
PBM binding z-score [17]: 0.291
PBM binding z-score [18]: 0.951
PBM binding z-score [19]: -0.767
PBM binding z-score [20]: 0.217

CTCGAAAGGTCGGTTGAGGTGAATATACGGATAA
PBM binding z-score [1]: 2.5
PBM binding z-score [2]: 2.04
PBM binding z-score [3]: 0.0954
PBM binding z-score [4]: 1.76
PBM binding z-score [5]: 0.0541
PBM binding z-score [6]: 3.15
PBM binding z-score [7]: 0.944
PBM binding z-score [8]: 1.6
PBM binding z-score [9]: 0.365
PBM binding z-score [10]: 1.15
PBM binding z-score [11]: -0.113
PBM binding z-score [12]: 1.11
PBM binding z-score [13]: 0.319
PBM binding z-score [14]: 0.349
PBM binding z-score [15]: 0.741
PBM binding z-score [16]: 3.62
PBM binding z-score [17]: 0.148
PBM binding z-score [18]: 2.94
PBM binding z-score [19]: 0.256
PBM binding z-score [20]: 3.27

CTACCAAGGTGAACAAGGTCGTTGCTTACTATTC
PBM binding z-score [1]: 1.51
PBM binding z-score [2]: 1.61
PBM binding z-score [3]: 0.37
PBM binding z-score [4]: 2.11
PBM binding z-score [5]: -0.314
PBM binding z-score [6]: 2.55
PBM binding z-score [7]: 0.964
PBM binding z-score [8]: 1.34
PBM binding z-score [9]: -0.119
PBM binding z-score [10]: 0.845
PBM binding z-score [11]: 2.88
PBM binding z-score [12]: 2.58
PBM binding z-score [13]: 0.0347
PBM binding z-score [14]: -0.195
PBM binding z-score [15]: 1.15
PBM binding z-score [16]: 3.08
PBM binding z-score [17]: 1.88
PBM binding z-score [18]: 2.64
PBM binding z-score [19]: -0.135
PBM binding z-score [20]: 2.23
